Reference: paper PMC4336329 (PLoS ONE, 2015)
Out of some 310,000 compounds screened, about 14,000 (4.5%) showed an effect of 50% or more. Effects have a minus sign here. Only a selection was taken, and strong results are over-represented in it overall.

The compounds below were run against human ether-à-go-go-related gene (hERG) potassium channel (human, UniProt Q12809) (assay: primary screen, population patch clamp on CHO cells stably expressing hERG; higher = less effect of the substance).
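Further: peak tail current of the secondary pulse compared with the same well before compound.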

human ether-à-go-go-related gene (hERG) potassium channel, sequence (Q12809 whole entry, looked up): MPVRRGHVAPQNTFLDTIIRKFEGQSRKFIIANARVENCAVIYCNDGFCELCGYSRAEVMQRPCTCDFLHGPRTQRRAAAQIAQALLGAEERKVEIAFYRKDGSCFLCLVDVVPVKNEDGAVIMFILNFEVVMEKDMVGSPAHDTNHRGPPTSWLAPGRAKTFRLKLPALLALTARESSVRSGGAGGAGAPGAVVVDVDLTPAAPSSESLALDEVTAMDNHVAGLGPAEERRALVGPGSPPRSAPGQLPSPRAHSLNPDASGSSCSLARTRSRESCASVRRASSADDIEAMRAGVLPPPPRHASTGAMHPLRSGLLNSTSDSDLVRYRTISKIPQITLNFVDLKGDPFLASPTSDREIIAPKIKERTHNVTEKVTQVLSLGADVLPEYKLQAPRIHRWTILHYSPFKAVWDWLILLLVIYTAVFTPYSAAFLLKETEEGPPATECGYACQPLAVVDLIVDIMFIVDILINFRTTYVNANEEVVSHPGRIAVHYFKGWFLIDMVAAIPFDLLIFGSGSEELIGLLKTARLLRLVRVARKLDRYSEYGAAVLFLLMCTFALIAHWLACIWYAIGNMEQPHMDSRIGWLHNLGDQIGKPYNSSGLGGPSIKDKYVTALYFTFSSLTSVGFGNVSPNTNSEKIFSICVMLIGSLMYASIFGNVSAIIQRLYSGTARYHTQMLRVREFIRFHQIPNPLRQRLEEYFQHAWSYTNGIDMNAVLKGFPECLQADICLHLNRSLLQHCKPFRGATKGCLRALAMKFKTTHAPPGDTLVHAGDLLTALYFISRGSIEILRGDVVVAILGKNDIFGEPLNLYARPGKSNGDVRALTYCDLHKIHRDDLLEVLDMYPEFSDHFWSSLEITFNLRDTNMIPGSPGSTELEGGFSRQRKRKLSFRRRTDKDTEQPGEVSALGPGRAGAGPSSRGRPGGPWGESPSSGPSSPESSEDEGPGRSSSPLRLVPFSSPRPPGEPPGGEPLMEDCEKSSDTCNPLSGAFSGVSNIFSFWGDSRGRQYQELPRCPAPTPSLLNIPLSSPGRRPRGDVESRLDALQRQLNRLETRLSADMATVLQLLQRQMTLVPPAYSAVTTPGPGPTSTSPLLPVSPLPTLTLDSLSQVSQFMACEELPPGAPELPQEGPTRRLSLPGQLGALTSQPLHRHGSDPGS

| SMILES | hERG current change (%, negative = inhibition) at 10uM [%] |
| --- | --- |
| Cc1cc(S(=O)(=O)N2CCCC(N(C)CCc3ccccn3)C2)c(C)s1 (centres unmarked) | -46.6 |
| CN1CC(C(=O)c2ccc(Cl)cc2)C(c2ccccc2F)C1 (centres unmarked) | -46.5 |
| COc1ccccc1C(CCNCc1ccc(N(C)C)cc1)c1ccc(OC(C)C)cc1 (centres unmarked) | -73.8 |
| Cc1cc(-c2nn(-c3ccccc3F)cc2CNCCc2cnc[nH]2)c(C)s1 | -53.6 |
| Cc1ccc(C=Nc2ccc(N(C)C)cc2)o1 | -0.267 |
| COc1ccc(C2c3[nH]c4ccccc4c3C[C@H]3C(=O)N(c4ccccc4C(=O)N4CCC[C@H]4C(=O)O)C(=O)N23)cc1 (some centres unmarked) | 3.11 |
| NS(=O)(=O)c1ccc(CCNC(=O)CN2C(=O)c3ccccc3S2(=O)=O)cc1 | 1.3 |
| Cc1ccc(OCC(=O)N(Cc2cccs2)C2CCS(=O)(=O)C2)cc1C (centres unmarked) | 4.21 |
| CCSC1=NCCN1C(=O)c1c(-c2ccccc2Cl)noc1C | -20.6 |
| CN1CCN(S(=O)(=O)c2ccc([N+](=O)[O-])cc2)CC1 | -14.6 |
| COCCNC(=S)N1CCN(c2cccc(C(F)(F)F)c2)CC1 | -12.2 |
| Br.O=C(CN1C2=NCCN2c2ccccc21)c1ccc(Br)cc1 | -67.6 |
| Oc1ccccc1/C=N/NC(=S)NC1CC2CC1C1C=CCC21 (centres unmarked) | 27.3 |
| CCOCc1cc(CN2CCCC(CNC(=O)c3ccco3)C2)ccc1OC (centres unmarked) | -48.3 |
| Cc1cc(-c2ccccc2)nc(N2CCC(C(=O)NC(C)C)CC2)n1 | 4.06 |
| Cc1nc(NC(=O)CSc2nnc(Cn3nnc4ccccc43)n2C)sc1C | 0.783 |
| CCN1CCN(c2ccc(S(=O)(=O)N3CCOCC3)cc2NC(=O)c2ccc(Cl)s2)CC1 | -57.1 |
| CCCCOc1ccc(C(=O)Nc2cc(C)c(OCC(=O)N3CCOCC3)c(C)c2)cc1 | -24.8 |
| CCCN(Cc1cc2ccccc2[nH]c1=O)C(=O)c1cccc([N+](=O)[O-])c1 | -16.8 |
| CCOC(=O)C1CCN(C(=O)C(=O)Nc2ccc3nc4n(c(=O)c3c2)CCCCC4)CC1 | 1.99 |
| O=C(NCc1cccs1)C1CCC(CNS(=O)(=O)c2ccccc2)CC1 (centres unmarked) | -2.7 |

| SMILES | hERG current change (%, negative = inhibition) at 10uM [%] |
| --- | --- |
| Cc1ccc(-n2nc3c(=O)n(CC(=O)NCCc4ccc(Cl)cc4)nc(C)c3c2C)cc1 | -10.2 |
| CCOc1ccc(CN2CCN(CC3=Cc4cccc(OC)c4OC3)CC2CCO)cc1 (centres unmarked) | -83.4 |
| CN(C)C(=O)Cn1c(SCC(=O)NC2CCCCC2)nc2ccccc21 | 7.7 |
| COc1ccc(C(=O)NCCc2c[nH]c3ccccc23)cc1S(=O)(=O)N1CCCCC1C (centres unmarked) | -12 |
| C=CCN(CC=C)C(=S)Nc1ccc(OC)c(OC)c1 | 10.3 |
| NC1=NC(=Nc2ccc(Cl)cc2)c2ccccc21 | -3.81 |
| c1ccc(CN2CCN(Cc3ccc4c(c3)OCCO4)CC2)cc1 | -10.6 |
| OC1(c2ccc3c(c2)OCO3)CCN(Cc2ccccn2)CC1 | -6.96 |
| CC(C)CC(=O)Nc1nc2c(c(=O)[nH]1)CCCC2 | 17.9 |
| C[C@@H](C(=O)NCc1ccc(S(C)(=O)=O)cc1)[C@H]1C[C@]1(C)[C@H](NC(=O)OCc1ccccc1)c1ccccc1 | -35.4 |
| OCCN1CCN(c2nc(-c3ccccc3O)nc3ccccc23)CC1 | -25.1 |
| O=C(N/C=C/c1ccccc1)Nc1ccc(Cl)cc1 | 10.3 |
| COc1ccccc1-c1cc(C(=O)N2CCCC2)no1 | -8.67 |
| CCn1cc(-c2nnnn2-c2ccc(Cl)cc2)c(=O)c2ccccc21 | -58.8 |
| O=C(COC(=O)C1CCN(C(=O)c2ccc(Cl)cc2)CC1)NC1CCS(=O)(=O)C1 (centres unmarked) | 26.9 |
| Cc1cccc(NC(=O)CSCC(=O)Nc2cc(Cl)ccc2N2CCOCC2)c1 | -31 |
| C=CCc1ccc(OCCn2nnc3ccccc32)c(OC)c1 | -12.8 |
| CCN(CC1CCCN(CCc2cccc(F)c2)C1)C(=O)c1cc2ccccc2o1 (centres unmarked) | -79.6 |
| CCC(=O)NCCc1nc2ccccc2[nH]1 | 1.08 |
| Nc1cnc(Nc2ccc(Br)cc2)nc1N.O=S(=O)(O)O | -8.72 |
| CCOC(=O)C1CCN(C(=O)COC(=O)C2CCN(S(=O)(=O)c3ccc(C)c(C)c3)CC2)CC1 | -3.24 |

| SMILES | hERG current change (%, negative = inhibition) at 10uM [%] |
| --- | --- |
| c1ccc(-c2nc(NCc3ccco3)c3ccccc3n2)nc1 | -62.9 |
| COc1cc(OC)cc(C(=O)Nc2ccc3c(c2)CCCN3C(=O)c2cccs2)c1 | -2.41 |
| COC(=O)c1[nH]c2ccc(C)cc2c1NC(=O)CCN1CCN(Cc2ccc3c(c2)OCO3)CC1 | -66.1 |
| C[C@@H](C(=O)NCc1ccc(S(C)(=O)=O)cc1)[C@@H]1C[C@@]1(C)[C@@H](NC(=O)OCc1ccccc1)c1ccccc1 | -75.1 |
| O=C(C[n+]1ccc2ccccc2c1)c1ccccc1.[Br-] | -22.5 |
| COc1ccc(C(=O)CCN2CCN(c3ccccc3OC)CC2)cc1.Cl | -50.3 |
| O=C(c1ccccc1)N1CCN(c2nc3ccc([N+](=O)[O-])cc3s2)CC1 | -55.4 |
| COc1ccc([C@@H]2CC=C(C(=O)O)[C@H](c3ccc(F)cc3)N2S(=O)(=O)c2ccc(Cl)cc2)cc1 | 27.2 |
| Clc1ccc(-n2ncc3c(NCc4cccnc4)ncnc32)cc1Cl | 14.6 |
| CCNc1nc(NCC)nc(OCC(=O)O)n1 | 7.6 |
| CCOC(=O)C(CC)Sc1ncnc2nc[nH]c12 (centres unmarked) | -12.4 |
| Cc1cc(NC(=O)C(C)SCC(=O)OCC(=O)N(C)c2ccccc2)no1 (centres unmarked) | -7 |
| O=C(COc1ccc(S(=O)(=O)N2CCOCC2)cc1)N1CCc2ccccc2C1 | -55.9 |
| CCSc1ccccc1C(=O)Nc1cccnc1 | -5.83 |
| O=C(N/N=C/c1ccc(O)c([N+](=O)[O-])c1)c1ccncc1 | -7.5 |
| COc1ccc(S(=O)(=O)N2N=C(c3ccc(NS(C)(=O)=O)cc3)CC2c2ccco2)cc1 (centres unmarked) | -74.2 |
| Cc1cc2nc3n(c2cc1C)CC1CC(C(=O)NCCc2cccs2)N(C)C31 (centres unmarked) | -38.5 |
| Cc1ccc(NC(=O)Cn2ccsc2=N)c([N+](=O)[O-])c1.Cl | 35.1 |
| Cc1nn(-c2ccccc2)c(Cl)c1/C=N\NC(=O)c1cnccn1 | -5 |
| O=C(NCC(O)COc1ccc([N+](=O)[O-])cc1)Nc1ccccc1 (centres unmarked) | -49.4 |
| O=C(NC1CCCC1)c1cccc(Cl)c1 | 29.8 |

| SMILES | hERG current change (%, negative = inhibition) at 10uM [%] |
| --- | --- |
| O=C1C(=O)N(c2ccccn2)C(c2ccc(Br)cc2)/C1=C(/O)c1ccc(Br)cc1 (centres unmarked) | -47.8 |
| Cc1nnc(Nc2ccc(O)cc2)[nH]c1=O | 27.7 |
| O=C(COC(=O)c1ccc(O)cc1)Nc1ccc2[nH]c(=O)[nH]c2c1 | 2.48 |
| Cn1nnnc1SCC(=O)Nc1ccc(S(=O)(=O)N2CCOCC2)cc1 | 3.21 |
| COC(=O)c1ccc(NC(=O)CSc2nnc(C3CC3)n2C)cc1 | -4.59 |
| CC(NC(=O)/C=C/c1ccccc1[N+](=O)[O-])C1CC2CCC1C2 (centres unmarked) | 8.42 |
| O=C1C=C(O)c2cccc3cccc1c23 | 28.3 |
| O=C(NC1CCCCCC1)C1CC(=O)N(Cc2ccccc2)C1 (centres unmarked) | 5.17 |
| COc1ccccc1N1CCN(CCCn2c(=S)[nH]c3ccccc3c2=O)CC1 | -61.6 |
| COc1ccc(C(=O)NCc2nnc(SCC(=O)Nc3cccc(F)c3)o2)cc1 | -1.96 |
| O=C(COC(=O)c1ccc(S(=O)(=O)Nc2ccccc2)cc1)NCC1CCCO1 (centres unmarked) | 1.33 |
| COc1ccc(NC(=S)N(CCCN2CCCC2)Cc2ccco2)cc1 | -39.4 |
| CCOc1ccc(NC(=O)CSc2ccc3nnc(-c4cccnc4)n3n2)cc1 | -54.7 |
| CC(C)c1cccc(C(C)C)c1NC(=O)COC(=O)[C@H](C)NC(N)=O | 16.8 |
| CC1(C)CC(=O)C(C=NCCN2CCN(C(=O)Cc3ccccc3)CC2)=C(O)C1 | -24.8 |
| Cc1cccc(-c2nc3ccccc3c3nncn23)c1 | -12.1 |
| Cc1cccc(NC(=O)CCS(=O)(=O)c2cccc3nonc23)c1C | 7.7 |
| CSCCC(NC(=O)c1ccc(Cl)cc1)C(=O)OCC(=O)NCc1ccco1 (centres unmarked) | -23.8 |
| COc1cccc(N2CCN(c3ccc(N4C(=O)CCC4=O)cc3[N+](=O)[O-])CC2)c1 | 13.7 |
| Cc1ccc(C2=NN(C(=O)c3cccs3)C(c3ccccc3O)C2)cc1 (centres unmarked) | 34 |
